In PubChem BioAssay (NCATS):
Inconclusive results are not listed. The source made the active and inactive calls. Calls come from the whole dose curve; as a rule, active = well fitted curve in the direction sought with a large enough effect; inconclusive = small, poorly fitted or top-dose-only effect, or another doubt; inactive = no such curve, though single readings can be large or run the other way.

Biological target: phosphoglycerate mutase (Leishmania major) (UniProt Q4Q090)
Assay: qHTS Validation Assay to Find Inhibitors of Phosphoglycerate Mutase (AID 504548)
Conditions: biochemical enzyme activity; series mostly up to 57.5 µM
Excerpt: NIH Molecular Libraries Probe Production Network [MLPCN]
NIH Chemical Genomics Center [NCGC]
PI Name: Malcolm Walkinshaw, University of Edinburgh
Several species of the Trypanosomatidae family of parasitic protozoans cause a spectrum of diseases throughout the tropical and subtropical world. Sleeping sickness, caused by two subspecies of Trypanosoma brucei, is endemic to areas of sub-Saharan Africa, while Chagas disease, a manifestation of Trypanosoma cruzi infection, is prevalent throughout Central and South America. In addition, many species of Leishmania are responsible for a range of cutaneous and visceral diseases, causing ulcers, destructive lesions and kalaazar, a lethal infection of the viscera. Collectively, these organisms infect 30 million people worldwide (~500 million live in endemic areas), and account for ~130,000 deaths annually. Given their debilitating and prevalent nature, trypanosomatid parasites impose a heavy medical, economic and social burden on entire populations, primarily in the developing world. The problem is further exacerbated by the fact that existing treatments have progressed little in the past 50 years, and current drugs show high toxicity and poor efficacy.
Blood-stream stages of T. brucei are entirely dependent on glycolysis as a source of ATP, and the tricarboxylic acid cycle and oxidative phosphorylation are both repressed. Glycolysis in axenically cultured T. cruzi, representing the intracellular pathogenic stage, is also essential for these parasites. […] Previous studies have shown that the glycolytic enzyme, phosphoglycerate mutase (PGAM), is a viable target for drugs to kill these parasites. […] Furthermore, the cobalt centers present within PGAM are only found in trypanosomatid and plant PGAMs, and are known to be required for activity, thereby providing an additional target. Moreover, trypanosomatid PGAMs are completely different from the enzyme that performs the same function in humans: the parasite and host enzymes share no structural or even mechanistic features; specificity is therefore unlikely to be an issue.
NCGC Assay Protocol Summary:
Briefly, 3ul of substrate buffer (all columns) are dispensed into Greiner white solid bottom 1536-well assay plates. Compounds are then transferred via Kalypsys pin tool equipped with 1536-pin array (10nl slotted pins, V&P Scientific, San Diego, CA). Following addition of compound, 1ul of Lm PGAM (1.25nM final concentration, columns […]) is added to initiate the reaction; columns 3-4 receive only TEA buffer as negative controls. The plates are then incubated at room temperature for 45 minutes. Kinase-GloPlus reagent is added (2ul) and plates incubated for 10 minutes, before being transferred to a ViewLux high-throughput CCD imager (PerkinElmer) wherein single end-point measurements of luminescence are acquired using a clear filter. All reagents are diluted in an assay buffer consisting of 100 mM TEA (pH 7.6), 5 mM MgCl2 and 0.01% Tween-20.

phosphoglycerate mutase (Leishmania major), sequence (Q4Q090 1-553): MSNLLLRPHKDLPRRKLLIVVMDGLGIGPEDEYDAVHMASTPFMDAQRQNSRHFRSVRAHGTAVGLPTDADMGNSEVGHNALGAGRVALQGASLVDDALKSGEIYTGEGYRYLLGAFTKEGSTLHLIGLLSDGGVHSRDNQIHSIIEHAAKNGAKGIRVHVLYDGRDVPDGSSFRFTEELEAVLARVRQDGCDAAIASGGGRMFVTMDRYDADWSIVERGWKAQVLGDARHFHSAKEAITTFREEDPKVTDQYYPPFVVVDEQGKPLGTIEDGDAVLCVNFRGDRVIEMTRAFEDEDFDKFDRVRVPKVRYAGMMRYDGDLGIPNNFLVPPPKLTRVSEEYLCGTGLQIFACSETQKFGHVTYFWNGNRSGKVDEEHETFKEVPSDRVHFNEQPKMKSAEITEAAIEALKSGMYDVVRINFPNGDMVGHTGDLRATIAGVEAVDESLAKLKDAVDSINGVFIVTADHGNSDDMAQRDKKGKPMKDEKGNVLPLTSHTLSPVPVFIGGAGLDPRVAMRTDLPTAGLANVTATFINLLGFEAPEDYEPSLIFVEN

SMILES | outcome
O=C(Cc1ccc(Cl)c(Cl)c1)N1CCCCC1CN1CCCC1 (stereo not given) | inactive
O=C(O)Cc1cnc[nH]1 | inactive
CN1C2CCC1CC(OC(=O)c1cc(Cl)cc(Cl)c1)C2 (stereo not given) | inactive
C[C@@H]1O[C@H](C[N+](C)(C)C)C[C@H]1O | inactive
O=C(O)[C@@H]1CCN1 | inactive
S=C(NC1CCCCC1)N1CCC(c2cnc[nH]2)CC1 | inactive
CNCCc1c[nH]c2ccc(O)cc12 | inactive
Oc1ccc2c3c1O[C@H]1c4[nH]c5c(c4C[C@@]4(O)[C@@H](C2)N(CC2CC2)CC[C@]314)C[C@@]1(O)[C@H]2Cc3ccc(O)c4c3[C@@]1(CCN2CC1CC1)[C@H]5O4 | inactive
C[N+]1(C)C2CCC1CC(OC(=O)C(CO)c1ccccc1)C2 (stereo not given) | inactive
NCc1cc(=O)[nH]o1 | inactive
c1ccc(CCCN2CCN(CCOC(c3ccccc3)c3ccccc3)CC2)cc1 | inactive
C/C=C(/C)C(=O)O[C@H]1C(C)=C2[C@H]([C@@H]1OC(=O)CCCCCCC)[C@@](C)(OC(C)=O)C[C@H](OC(=O)CCC)[C@@]1(O)[C@H]2OC(=O)[C@@]1(C)O | inactive
Cc1c(C(=O)c2cccc3ccccc23)c2cccc3c2n1[C@H](CN1CCOCC1)CO3 | inactive
C[C@@H](N)Cc1cnc[nH]1 | inactive
CC1=NN=C(c2ccc(N)cc2)c2cc3c(cc2C1)OCO3 | inactive
C=CCN1CC[C@]23CCCCC2[C@H]1Cc1ccc(O)cc13 (stereo not given in full) | inactive
Cc1nccc2c1[nH]c1ccccc12 | inactive
NC(=NCCC[C@H](N)C(=O)O)N[N+](=O)[O-] | inactive
CCCN1CCO[C@@H]2c3cc(O)ccc3OC[C@H]21 | inactive
COc1cc(C(O)CN)ccc1O (stereo not given) | inactive

SMILES | outcome
C[C@]12N[C@H](Cc3ccccc31)c1ccccc12 | inactive
CCCN(CCC)C1CCc2ccc(O)cc2C1 (stereo not given) | inactive
COC(=O)[C@@H](N)CCCN=C(N)N[N+](=O)[O-] | inactive
c1ccc(C2(c3ccccc3)CC2C2=NCCN2)cc1 (stereo not given) | inactive
Cn1cnc(CCN)c1 | inactive
CN[C@@H]1C[C@@H](c2ccc(Cl)c(Cl)c2)c2ccccc21 | inactive
CCCCc1ccc(C(=O)O)nc1 | inactive
CC(C)Oc1cccnc1N(C)C1CCN(Cc2ccccc2)CC1 | inactive
NCCc1c[nH]c2ccccc12 | inactive
CC(Cc1ccc(O)cc1)NCC(O)c1cc(O)cc(O)c1 (stereo not given) | inactive
NCCc1c[nH]c2ccc(O)cc12 | inactive
CCCN(CCC)[C@@H]1CCc2ccc(O)cc2C1 | inactive
NC1CCc2cc(O)c(O)cc2C1 (stereo not given) | inactive
NC(=O)CN1CC(O)CC1=O (stereo not given) | inactive
c1ccc2sc(C3(N4CCCCC4)CCCCC3)cc2c1 | inactive
Clc1cnc(Oc2ccc(Oc3ncc(Cl)cc3Cl)cc2)c(Cl)c1 | inactive
C#CCOC(=O)C1=CCCN(C)C1 | inactive
CC[C@@]1(O)C(=O)OCc2c1cc1n(c2=O)Cc2cc3ccccc3nc2-1 | inactive
NC(CCP(=O)(O)O)C(=O)O (stereo not given) | inactive
CS(=N)(=O)CC[C@H](N)C(=O)O (stereo not given in full) | inactive
